From PubChem BioAssay (NCI)
About 83,000 compounds went through this panel and 20% of them were active in at least one assay; those are over-represented in the sample as a whole.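 Note: values are percent growth. 100 is the growth of untreated cells, values between 100 and 0 indicate rising inhibition; between -100 and 0 indicates cell death.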 Calls of active or inactive are those of the source. The calls were made as follows: active = growth percent below 10; inactive = the rest.

Tests used:
Assay in all cases: NCI-60 one-dose screen, 48 h (100 = growth as untreated, 0 = no growth, -100 = all killed)
Conditions in all cases: 10 µM
SK-MEL-2 melanoma = test system: SK-MEL-2 melanoma
SN12C renal = test system: SN12C renal
UO-31 renal = test system: UO-31 renal
TK-10 renal = test system: TK-10 renal
ACHN renal = test system: ACHN renal
CAKI-1 renal = test system: CAKI-1 renal
A498 renal = test system: A498 renal
CCRF-CEM leukemia = test system: CCRF-CEM leukemia
MOLT-4 leukemia = test system: MOLT-4 leukemia
SR leukemia = test system: SR leukemia
RPMI-8226 leukemia = test system: RPMI-8226 leukemia
OVCAR-8 ovarian = test system: OVCAR-8 ovarian
OVCAR-5 ovarian = test system: OVCAR-5 ovarian
OVCAR-4 ovarian = test system: OVCAR-4 ovarian
SK-OV-3 ovarian = test system: SK-OV-3 ovarian
IGROV1 ovarian = test system: IGROV1 ovarian
OVCAR-3 ovarian = test system: OVCAR-3 ovarian
NCI/ADR-RES ovarian = test system: NCI/ADR-RES ovarian
HS 578T breast = test system: HS 578T breast

Measured: growth

COc1cccc(-c2nnc(COc3ccc(-c4nc5ccc(C)cc5[nH]4)cc3OC)o2)c1
inactive: SK-MEL-2 melanoma 98.8% | SN12C renal 72.6% | UO-31 renal 88.2% | TK-10 renal 102% | ACHN renal 25.9% | CAKI-1 renal 94.4% | A498 renal 71.3% | MOLT-4 leukemia 25.6% | OVCAR-8 ovarian 46.9% | OVCAR-5 ovarian 103% | OVCAR-4 ovarian 54.4% | SK-OV-3 ovarian 101% | IGROV1 ovarian 85.1% | OVCAR-3 ovarian 77.4% | NCI/ADR-RES ovarian 76.8%
active: CCRF-CEM leukemia 2.49% | SR leukemia -25.7% | RPMI-8226 leukemia -12.2%

CC1=CC2OC34COC3CC(OC(=O)C(F)(F)F)C4(C)C2(C)CC1 (stereo unspecified)
inactive: SK-MEL-2 melanoma 104% | SN12C renal 98.4% | UO-31 renal 99.5% | TK-10 renal 101% | ACHN renal 98.4% | CAKI-1 renal 102% | A498 renal 79.6% | CCRF-CEM leukemia 101% | MOLT-4 leukemia 113% | SR leukemia 99.3% | RPMI-8226 leukemia 101% | OVCAR-8 ovarian 106% | OVCAR-5 ovarian 101% | OVCAR-4 ovarian 103% | SK-OV-3 ovarian 102% | IGROV1 ovarian 119% | OVCAR-3 ovarian 118% | HS 578T breast 97.7% | NCI/ADR-RES ovarian 105%

O=C1/C(=C/c2ccc(O)cc2)Oc2ccc(Cl)cc21
inactive: SK-MEL-2 melanoma 109% | SN12C renal 84.6% | UO-31 renal 38.5% | TK-10 renal 117% | ACHN renal 95.4% | CAKI-1 renal 77.1% | A498 renal 125% | CCRF-CEM leukemia 88.2% | MOLT-4 leukemia 81.1% | SR leukemia 109% | RPMI-8226 leukemia 119% | OVCAR-8 ovarian 79.4% | OVCAR-5 ovarian 106% | OVCAR-4 ovarian 120% | SK-OV-3 ovarian 111% | OVCAR-3 ovarian 92.9% | NCI/ADR-RES ovarian 87.3%
active: IGROV1 ovarian -27.4%

CC(=O)OCC(COC(C)=O)(COC(C)=O)COC(C)=O
inactive: SK-MEL-2 melanoma 101% | SN12C renal 108% | UO-31 renal 84.7% | TK-10 renal 108% | ACHN renal 110% | CAKI-1 renal 103% | A498 renal 73.4% | CCRF-CEM leukemia 103% | MOLT-4 leukemia 93.5% | SR leukemia 86.6% | RPMI-8226 leukemia 97.6% | OVCAR-8 ovarian 103% | OVCAR-4 ovarian 112% | SK-OV-3 ovarian 99.6% | IGROV1 ovarian 104% | OVCAR-3 ovarian 103% | HS 578T breast 101% | NCI/ADR-RES ovarian 106%

COc1ccc(-c2nsc3c2NC(=O)CC3c2ccc(Cl)cc2)cc1 (stereo unspecified)
inactive: SK-MEL-2 melanoma 77.2% | SN12C renal 83.8% | UO-31 renal 62.8% | TK-10 renal 83.9% | ACHN renal 82.7% | CAKI-1 renal 80.2% | A498 renal 83.3% | CCRF-CEM leukemia 74.4% | MOLT-4 leukemia 66.9% | SR leukemia 67.8% | RPMI-8226 leukemia 72.2% | OVCAR-8 ovarian 90.2% | OVCAR-4 ovarian 99.8% | SK-OV-3 ovarian 86.9% | IGROV1 ovarian 77.6% | OVCAR-3 ovarian 93.2% | HS 578T breast 95.3% | NCI/ADR-RES ovarian 81.1%

Clc1ccc(-c2nc(-c3cccs3)cn3ccnc23)cc1
inactive: SK-MEL-2 melanoma 70.6% | SN12C renal 85.3% | UO-31 renal 45.9% | TK-10 renal 60.7% | ACHN renal 91.2% | CAKI-1 renal 59% | A498 renal 90.5% | CCRF-CEM leukemia 65.3% | MOLT-4 leukemia 62.4% | SR leukemia 59.5% | RPMI-8226 leukemia 64.7% | OVCAR-8 ovarian 81% | OVCAR-5 ovarian 108% | OVCAR-4 ovarian 64.6% | SK-OV-3 ovarian 50.2% | IGROV1 ovarian 60.9% | OVCAR-3 ovarian 72.6% | NCI/ADR-RES ovarian 55.5%

COc1cccc(C(=O)NNc2nc(N3CCN(C4CCCCC4)CC3)nc(N3CCN(C(c4ccccc4)c4ccccc4)CC3)n2)c1
inactive: SK-MEL-2 melanoma 87.3% | SN12C renal 51.8% | UO-31 renal 32.9% | TK-10 renal 46.1% | ACHN renal 70.2% | CAKI-1 renal 59.4% | A498 renal 49.2% | CCRF-CEM leukemia 39.9% | MOLT-4 leukemia 15.5% | OVCAR-8 ovarian 30.1% | OVCAR-5 ovarian 94.3% | OVCAR-4 ovarian 24.2% | SK-OV-3 ovarian 52.2% | IGROV1 ovarian 37.6% | OVCAR-3 ovarian 32.2% | NCI/ADR-RES ovarian 31.1%
active: SR leukemia -16.1% | RPMI-8226 leukemia -11.5%

Cc1ccc(C2C=C(c3ccc(Cl)cc3)N=C3SC=CN32)c(Br)c1 (stereo unspecified)
active: SR leukemia 0.074% | RPMI-8226 leukemia -0.582%
inactive: SK-MEL-2 melanoma 105% | SN12C renal 94% | UO-31 renal 57.8% | TK-10 renal 125% | ACHN renal 91.8% | CAKI-1 renal 65.1% | A498 renal 87% | CCRF-CEM leukemia 55.7% | MOLT-4 leukemia 64.9% | OVCAR-8 ovarian 80% | OVCAR-5 ovarian 92.8% | OVCAR-4 ovarian 67.4% | SK-OV-3 ovarian 101% | IGROV1 ovarian 75.7% | OVCAR-3 ovarian 87.1% | HS 578T breast 94.1% | NCI/ADR-RES ovarian 85.6%

CCCc1c(C)nc2scc(-c3ccc(Cl)cc3)n2c1=O
inactive: SK-MEL-2 melanoma 95.1% | SN12C renal 96.3% | UO-31 renal 73% | TK-10 renal 102% | ACHN renal 95.3% | CAKI-1 renal 96.6% | A498 renal 98.2% | CCRF-CEM leukemia 95% | MOLT-4 leukemia 87.1% | SR leukemia 83.1% | RPMI-8226 leukemia 96.4% | OVCAR-8 ovarian 107% | OVCAR-5 ovarian 104% | OVCAR-4 ovarian 97.3% | SK-OV-3 ovarian 103% | IGROV1 ovarian 107% | OVCAR-3 ovarian 104% | HS 578T breast 101% | NCI/ADR-RES ovarian 101%

FC(F)(F)c1ccc(-c2nc(-c3nc4cc(Cl)c(Cl)cc4[nH]3)c3ccccn23)cc1
inactive: SK-MEL-2 melanoma 68.6% | SN12C renal 84.4% | UO-31 renal 58.5% | TK-10 renal 16.7% | ACHN renal 63.6% | CAKI-1 renal 83.9% | A498 renal 38.5% | CCRF-CEM leukemia 81.6% | MOLT-4 leukemia 63.5% | SR leukemia 84.2% | RPMI-8226 leukemia 71.5% | OVCAR-8 ovarian 63.3% | OVCAR-5 ovarian 88.6% | SK-OV-3 ovarian 38% | IGROV1 ovarian 66.3% | OVCAR-3 ovarian 52.7% | NCI/ADR-RES ovarian 63.5%
active: OVCAR-4 ovarian 4.24% | HS 578T breast 3.78%

NS(=O)(=O)c1ccc(N2N=C(c3ccc(-c4ccccc4)cc3)CC2c2ccc(Cl)cc2)cc1 (stereo unspecified)
inactive: SK-MEL-2 melanoma 95.5% | SN12C renal 67.4% | UO-31 renal 72.1% | TK-10 renal 112% | ACHN renal 80.4% | CAKI-1 renal 78.7% | A498 renal 87.4% | CCRF-CEM leukemia 74.4% | MOLT-4 leukemia 70.6% | SR leukemia 73.5% | RPMI-8226 leukemia 63.4% | OVCAR-8 ovarian 78% | OVCAR-5 ovarian 95% | OVCAR-4 ovarian 76.1% | SK-OV-3 ovarian 95% | IGROV1 ovarian 88.1% | OVCAR-3 ovarian 94.3% | NCI/ADR-RES ovarian 84.5%

CCCCCCOc1ccc(/C=C/C(=O)c2ccc(B(O)O)cc2)cc1
inactive: SK-MEL-2 melanoma 78% | SN12C renal 71.4% | UO-31 renal 51.6% | TK-10 renal 85.2% | ACHN renal 89.5% | CAKI-1 renal 61.5% | A498 renal 70.4% | CCRF-CEM leukemia 59.1% | MOLT-4 leukemia 58.3% | SR leukemia 48.4% | RPMI-8226 leukemia 46.2% | OVCAR-8 ovarian 81.2% | OVCAR-5 ovarian 77.3% | OVCAR-4 ovarian 64.6% | SK-OV-3 ovarian 87.3% | IGROV1 ovarian 64.7% | OVCAR-3 ovarian 97.1% | HS 578T breast 60.3% | NCI/ADR-RES ovarian 77.4%

Cc1ccc(C(=O)O)c(N)c1C
inactive: SK-MEL-2 melanoma 89.3% | SN12C renal 106% | UO-31 renal 57.6% | TK-10 renal 122% | ACHN renal 103% | CAKI-1 renal 92.6% | A498 renal 108% | CCRF-CEM leukemia 93.4% | MOLT-4 leukemia 93.6% | SR leukemia 98.4% | RPMI-8226 leukemia 98.7% | OVCAR-8 ovarian 100% | OVCAR-4 ovarian 99.3% | SK-OV-3 ovarian 93.5% | IGROV1 ovarian 91% | OVCAR-3 ovarian 104% | HS 578T breast 106% | NCI/ADR-RES ovarian 106%

COc1cc(C2C(C#N)=C(c3c[nH]c4ccccc34)Nc3nc(N)[nH]c(=O)c32)cc(OC)c1OC (stereo unspecified)
inactive: SK-MEL-2 melanoma 93.8% | SN12C renal 90.9% | UO-31 renal 79.3% | TK-10 renal 123% | ACHN renal 95% | CAKI-1 renal 95.2% | A498 renal 89.9% | CCRF-CEM leukemia 53.5% | MOLT-4 leukemia 98.2% | SR leukemia 78.7% | RPMI-8226 leukemia 98.2% | OVCAR-8 ovarian 99.1% | OVCAR-5 ovarian 96.8% | OVCAR-4 ovarian 75.2% | SK-OV-3 ovarian 80.6% | IGROV1 ovarian 80.3% | OVCAR-3 ovarian 21% | NCI/ADR-RES ovarian 100%

CCCc1c(CC)c(=N)c2ccccc2n1C
inactive: SK-MEL-2 melanoma 37.3% | SN12C renal 72.5% | UO-31 renal 38.3% | TK-10 renal 74.4% | ACHN renal 65.8% | CAKI-1 renal 39.8% | A498 renal 42.4% | OVCAR-8 ovarian 76.1% | OVCAR-5 ovarian 100% | OVCAR-4 ovarian 79.7% | SK-OV-3 ovarian 91.3% | IGROV1 ovarian 82.8% | OVCAR-3 ovarian 85% | NCI/ADR-RES ovarian 78.6%
active: CCRF-CEM leukemia 9.26% | MOLT-4 leukemia 0.122% | SR leukemia -27.5% | RPMI-8226 leukemia -17%

Cc1cccc2c1O/C(=C\c1ncc([N+](=O)[O-])n1C)C2=O
active: SK-MEL-2 melanoma -45.3% | SN12C renal -48.5% | UO-31 renal -38.9% | TK-10 renal -34.3% | ACHN renal 4.76% | CAKI-1 renal -29.7% | A498 renal -72.7% | CCRF-CEM leukemia 5.23% | MOLT-4 leukemia -0.52% | SR leukemia 9.3% | RPMI-8226 leukemia -13% | OVCAR-8 ovarian -21.3% | OVCAR-4 ovarian -2.81% | SK-OV-3 ovarian -17.5% | IGROV1 ovarian -18.1% | OVCAR-3 ovarian -12.2% | HS 578T breast -23.9% | NCI/ADR-RES ovarian 2.37%

COc1cc(-c2nc3ccc(C)cc3[nH]2)ccc1OCc1nnc(-c2ccc(CC(C)C)cc2)o1
inactive: SK-MEL-2 melanoma 97.3% | SN12C renal 92% | UO-31 renal 77.8% | TK-10 renal 119% | ACHN renal 107% | CAKI-1 renal 95.1% | A498 renal 81.8% | CCRF-CEM leukemia 80.3% | MOLT-4 leukemia 82.4% | RPMI-8226 leukemia 68.9% | OVCAR-8 ovarian 97.8% | OVCAR-4 ovarian 91.2% | SK-OV-3 ovarian 94.4% | IGROV1 ovarian 91.4% | OVCAR-3 ovarian 101% | HS 578T breast 84% | NCI/ADR-RES ovarian 96%
active: SR leukemia -2.79%
